A short description of assay [1]: AP1 Signaling Pathway (AID 357; active = well fitted curve in either direction with a large enough effect, not every such curve was filed as active;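 note: ME-180 reporter cells stimulated with EGF at its EC50 level; % is set by controls: 0 for no effect and ±100 for the full control effect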). The method, boiled down:
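AP-1-bla ME-180 cells, Opti-MEM + 0.5% dialyzed FBS, plated overnight 37 °C. Cpd titration + EC50 EGF, 5 h 37 °C. CCF4 2.5 h RT; ex 405, em 460/530 ratio → %activity, AC50.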

The target in assay [2] is Cytochrome P450 1A2 (Homo sapiens) (UniProt P05177). As to the kind of experiment: p450-cyp1a2 (AID 410; calls by dose curve; note: potency is the fitted concentration of half-maximal effect). In short, it runs like this: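 Read-out is luminescence from luciferin produced by CYP1A2 demethylation of Luciferin-ME (100uM, at Km). Detection reagent stopped the 60 min NADPH-dependent reaction; signals were normalized to 57 uM furafylline.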
Sequence of Cytochrome P450 1A2 (Homo sapiens) (P05177 whole entry, looked up): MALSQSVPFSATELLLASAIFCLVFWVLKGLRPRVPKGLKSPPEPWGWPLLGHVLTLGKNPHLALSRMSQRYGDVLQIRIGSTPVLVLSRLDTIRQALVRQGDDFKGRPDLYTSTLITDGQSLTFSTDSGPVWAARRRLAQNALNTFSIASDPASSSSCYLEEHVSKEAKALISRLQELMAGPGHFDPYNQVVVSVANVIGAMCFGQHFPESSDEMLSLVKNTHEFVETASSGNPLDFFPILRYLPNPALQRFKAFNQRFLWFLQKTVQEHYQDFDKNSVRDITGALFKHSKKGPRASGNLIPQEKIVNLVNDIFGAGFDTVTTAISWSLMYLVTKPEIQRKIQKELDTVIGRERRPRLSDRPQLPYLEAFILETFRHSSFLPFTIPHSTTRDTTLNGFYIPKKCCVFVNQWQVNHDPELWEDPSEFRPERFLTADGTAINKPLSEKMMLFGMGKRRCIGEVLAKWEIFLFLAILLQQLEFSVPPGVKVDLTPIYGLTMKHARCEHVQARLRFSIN
Assay [3] in a line: NFAT Signaling Pathway (AID 444; active = well fitted curve in either direction with a large enough effect, not every such curve was filed as active;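 note: carbachol stimulus at about its EC50 of 1 µM final; % is set by controls: 0 for no effect and ±100 for the full control effect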). The settings on record: Jurkat NFAT-bla M1, carbachol, beta-lactamase ratio, 5 h; at 17.2 µM (top of the series) unless noted. In short, it runs like this:
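Read-out: CCF4 FRET ratio (460 nm/530 nm) after 1 h RT dye loading, used for %activity and AC50 from titration series. Cells: Jurkat NFAT-β-lactamase/M1 line, treated with compound plus 1 uM carbachol for 5 h, 37 °C.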

The target of assay [4] is Glucocorticoid receptor (Homo sapiens) (UniProt P04150). Briefly: GR-GFP Redistribution (AID 450;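 active = compounds whose dose series gives a full or clear partial fitted curve of increased nuclear translocation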; note: potency is the fitted concentration of half-maximal effect). The conditions noted are these: U2OS GR-GFP nuclear translocation, laser cytometry, 2 h.
Sequence of Glucocorticoid receptor (Homo sapiens) (P04150 whole entry, looked up): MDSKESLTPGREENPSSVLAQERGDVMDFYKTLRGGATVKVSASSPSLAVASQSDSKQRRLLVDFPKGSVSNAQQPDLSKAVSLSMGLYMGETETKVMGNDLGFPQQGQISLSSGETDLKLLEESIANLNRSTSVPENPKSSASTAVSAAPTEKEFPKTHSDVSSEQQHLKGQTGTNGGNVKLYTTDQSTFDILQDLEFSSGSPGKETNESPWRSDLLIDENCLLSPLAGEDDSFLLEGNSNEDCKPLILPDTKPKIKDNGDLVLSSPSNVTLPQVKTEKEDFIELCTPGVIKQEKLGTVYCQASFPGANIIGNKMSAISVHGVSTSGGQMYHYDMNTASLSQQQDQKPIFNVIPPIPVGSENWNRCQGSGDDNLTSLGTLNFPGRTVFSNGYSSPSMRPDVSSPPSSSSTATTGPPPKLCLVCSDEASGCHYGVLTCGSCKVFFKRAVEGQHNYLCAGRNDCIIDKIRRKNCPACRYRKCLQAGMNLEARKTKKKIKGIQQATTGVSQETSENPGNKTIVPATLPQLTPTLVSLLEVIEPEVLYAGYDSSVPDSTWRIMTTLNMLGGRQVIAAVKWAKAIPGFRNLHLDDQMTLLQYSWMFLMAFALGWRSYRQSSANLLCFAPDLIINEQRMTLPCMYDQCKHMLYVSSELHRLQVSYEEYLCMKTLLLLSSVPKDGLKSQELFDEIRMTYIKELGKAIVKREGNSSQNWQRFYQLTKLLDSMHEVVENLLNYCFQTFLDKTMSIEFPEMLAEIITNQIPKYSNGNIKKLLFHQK
Assay [5] has the same target. Briefly: GR-EFC Redistribution (AID 451; calls by dose curve; note: potency is the fitted concentration of half-maximal effect). The settings on record: CHO-K1 GR-EFC translocation, beta-gal luminescence, 2 h. The method, boiled down:
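Translocation of GR-ED fusion to nuclear EA restores b-gal, read by luminescence after 1 h room-temperature detection. Engineered CHO-K1 biosensor cells, 1,000/well, exposed 2 h at 37 C to titrations up to 46 uM final.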

The target of assay [6] is Mitogen-activated protein kinase 10 (Mus musculus) (UniProt Q61831). Briefly: JNK3 AlphaScreen Assay (AID 530; active = well fitted curve in either direction with a large enough effect, not every such curve was filed as active;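 note: kinase came from lysate of stimulated human HepG2 cells; signal reports phosphorylation of biotinylated GST-cJun 1-79 at Ser73 with 10 µM ATP; % is set by controls: 0 for no effect and ±100 for the full control effect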). The method, boiled down: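 Kinase buffer: 20 mM Tris-HCl pH 7.6, 10 mM MgCl2, 1 mM DTT, 0.1 mM Na3VO4, 0.01% Tween-20; ATP 10 uM. Substrate biotin-GST-cJun(1-79), enzyme from activated HepG2 lysates. Detection by Ser73 phospho-antibody AlphaScreen.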
In general terms: Bead proximity is the source of the signal in Alpha formats.

Assay [7] has as its target 3',5'-cyclic-AMP phosphodiesterase 4B (Homo sapiens) (UniProt Q07343). Briefly: qHTS Assay for Inhibitors of PDE-IV (AID 607; active = well fitted activation curve with a large enough effect in the main read-out, with a control signal flat, not every such curve was filed as active; note: % of control where 0% means no effect). The method, boiled down:
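HEK293 ACTOne cells with CNG channel (1000/well), endogenous PDE4; membrane potential dye, compounds up to 22.9 uM final. Fluorescence Ex 535/Em 590; RO 20-1724 (100 uM final) as reference.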
On the technique in general: In qHTS, concentration-response curves come from the screen itself.

Assay [8] can be described thus: qHTS Assay for Lipid Storage Modulators (AID 1519; calls by dose curve). The settings on record: Drosophila S3 cells, BODIPY lipid droplet/cell ratio, laser cytometry, cells loaded with oleic acid; for activity change, negative = inhibition: at 25.7 µM (top of the series). The method, boiled down: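 Cells seeded at 5,000 per well were treated with compounds over a concentration series and loaded with oleic acid (400 uM, as added). Lipid droplet fluorescence (488 nm excitation, 500-530 nm channel) was read by laser-scanning cytometry and normalized to 20 uM Triacsin C.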

Assay [9] addresses Ubiquitin carboxyl-terminal hydrolase 1 (Homo sapiens) (UniProt O94782). Briefly: Inhibitors of USP1/UAF1: Pilot qHTS (AID 504865).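 Note: rhodamine fluorescence freed from ubiquitin-rhodamine substrate followed over time; top concentration of the series differs between compounds; % is set by controls: 0 for no effect and ±100 for the full control effect; nearly all actives have a fitted effect of over 35% in size.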 In short, it runs like this:
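Kinetic fluorescence assay: 1nM USP1/UAF1, 15 min compound preincubation, then 150nM Ub-Rho; 480/540 nm.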

Assay [10] in a line: Stat Signaling Pathway (AID 446; active = well fitted curve in either direction with a large enough effect, not every such curve was filed as active;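 note: ME-180 cervical cancer cells given 40 pM IL-6 alongside compound; SIE-controlled beta-lactamase reporter measured as 460/530 nm FRET emission ratio; % is set by controls: 0 for no effect and ±100 for the full control effect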). The method, boiled down:
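Normalization used AC90 stimulation (300 pM IL-6) and AC90 inhibition (125 nM pan-JAK inhibitor at 40 pM IL-6). The underlying signal is SIE-driven beta-lactamase in ME-180 cells after 5 h IL-6 exposure with compound.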

Assay [11] is described as follows: S16 Schwann cell viability assay (CellTiter-Glo assay) (AID 624031).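 Note: native untransfected S16 rat Schwann cells; cellular ATP luminescence as a viability measure; plate controls were DMSO-treated cells for no effect and cell-free wells for full effect; nearly all actives have a fitted effect of over 70% in size.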 In short, it runs like this:
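Concentration-effect curves come from CellTiter-Glo luminescence of S16 rat Schwann cells after 24 h compound exposure. Each reading was normalized to DMSO wells (0%) and wells without cells, and curves were ranked by r2 and response magnitude.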
(In general: In ATP-based viability assays light output follows the ATP content of the culture.)

The nature of assay [12]: S16 Schwann cell PMP22 intronic element firefly luciferase assay (AID 624032).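 Note: plate controls were DMSO for no effect and PTC124 positive control mean for full effect; nearly all actives have a fitted effect of over 30% in size.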 The method, boiled down: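 Luciferase reporter of PMP22 intronic-element expression in stably transfected S16 rat Schwann cells, read by ONE-Glo luminescence after 24 h compound exposure at 37 C. Activity scaled between DMSO (0%) and positive-control PTC124; concentration-effect curves quality-classified.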

The nature of assay [13]: qHTS profiling for inhibitors of Plasmodium falciparum proliferation (AID 504749).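 Note: 0% = DMSO vehicle and full inhibition = artemisinin control; nearly all actives have a fitted effect of over 60% in size.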 The settings on record: P. falciparum in erythrocytes, SYBR Green DNA, 72 h, at 12.8 µM (top of the series). In short, it runs like this: (§1)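 In a 72 h erythrocytic culture (37 C, humidified, 5% CO2) at 2.5% hematocrit and 0.3% starting parasitemia, compounds were tested; SYBR Green I in detergent lysis buffer stained parasite DNA overnight.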

In a further assay the test system is 3D7. The description is as above. The conditions noted are these: P. falciparum in erythrocytes, SYBR Green DNA, 72 h; series mostly up to 12.8 µM. In short, it runs like this: as §1
The subject of another assay is AS120. Described as above. The settings on record: P. falciparum in erythrocytes, SYBR Green DNA, 72 h; series mostly up to 12.8 µM. In short, it runs like this:
as §1

In a further assay the test system is ATS189. Described as above. The settings on record: P. falciparum in erythrocytes, SYBR Green DNA, 72 h; series mostly up to 12.8 µM. The method, boiled down: as §1
The subject of another assay is CP217. Described as above. The conditions noted are these: P. falciparum in erythrocytes, SYBR Green DNA, 72 h; series mostly up to 12.8 µM. In short, it runs like this:
as §1

The subject of another assay is CP247. Described as above. The conditions noted are these: P. falciparum in erythrocytes, SYBR Green DNA, 72 h; series mostly up to 12.8 µM. In short, it runs like this:
as §1

Another assay has as its system CP250. The description is as above. The conditions noted are these: P. falciparum in erythrocytes, SYBR Green DNA, 72 h; series mostly up to 12.8 µM. The method, boiled down:
as §1

For a further assay, the system named is SC27B. The assay is described as above. The conditions noted are these: P. falciparum in erythrocytes, SYBR Green DNA, 72 h; series mostly up to 12.8 µM. The method, boiled down: as §1
Where [14] appears, read: measured here: cell count channel max response.
The mark [15] stands for this setting: measured here: lipid channel max response.

Inconclusive results are not listed. Activity calls are given as the source filed them. Unless noted, calls come from the whole dose curve; as a rule, active = well fitted curve in the direction sought with a large enough effect; inconclusive = small, poorly fitted or top-dose-only effect, or another doubt; inactive = no such curve, though single readings can be large; an effect the other way counts as inactive or inconclusive.

Sequence of Ubiquitin carboxyl-terminal hydrolase 1 (Homo sapiens) (O94782 whole entry, looked up): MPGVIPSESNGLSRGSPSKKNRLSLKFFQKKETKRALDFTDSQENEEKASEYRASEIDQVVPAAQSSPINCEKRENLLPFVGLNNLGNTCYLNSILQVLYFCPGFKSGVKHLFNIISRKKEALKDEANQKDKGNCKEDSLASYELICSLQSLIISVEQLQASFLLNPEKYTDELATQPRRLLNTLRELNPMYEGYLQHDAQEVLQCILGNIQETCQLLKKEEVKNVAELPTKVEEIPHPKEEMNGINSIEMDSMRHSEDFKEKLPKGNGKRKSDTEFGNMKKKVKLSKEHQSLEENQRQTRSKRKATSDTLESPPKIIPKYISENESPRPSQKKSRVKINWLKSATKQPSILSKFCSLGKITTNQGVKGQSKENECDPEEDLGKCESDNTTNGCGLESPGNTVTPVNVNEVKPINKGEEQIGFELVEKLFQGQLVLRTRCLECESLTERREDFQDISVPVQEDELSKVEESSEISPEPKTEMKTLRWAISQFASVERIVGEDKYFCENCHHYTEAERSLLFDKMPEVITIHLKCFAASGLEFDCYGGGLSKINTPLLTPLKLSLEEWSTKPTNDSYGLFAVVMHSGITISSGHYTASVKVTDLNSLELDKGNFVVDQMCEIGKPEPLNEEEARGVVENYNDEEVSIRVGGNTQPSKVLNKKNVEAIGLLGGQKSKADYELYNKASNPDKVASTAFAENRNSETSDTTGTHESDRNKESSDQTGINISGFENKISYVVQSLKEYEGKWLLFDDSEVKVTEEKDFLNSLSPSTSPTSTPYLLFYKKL
Sequence of 3',5'-cyclic-AMP phosphodiesterase 4B (Homo sapiens) (Q07343 whole entry, looked up): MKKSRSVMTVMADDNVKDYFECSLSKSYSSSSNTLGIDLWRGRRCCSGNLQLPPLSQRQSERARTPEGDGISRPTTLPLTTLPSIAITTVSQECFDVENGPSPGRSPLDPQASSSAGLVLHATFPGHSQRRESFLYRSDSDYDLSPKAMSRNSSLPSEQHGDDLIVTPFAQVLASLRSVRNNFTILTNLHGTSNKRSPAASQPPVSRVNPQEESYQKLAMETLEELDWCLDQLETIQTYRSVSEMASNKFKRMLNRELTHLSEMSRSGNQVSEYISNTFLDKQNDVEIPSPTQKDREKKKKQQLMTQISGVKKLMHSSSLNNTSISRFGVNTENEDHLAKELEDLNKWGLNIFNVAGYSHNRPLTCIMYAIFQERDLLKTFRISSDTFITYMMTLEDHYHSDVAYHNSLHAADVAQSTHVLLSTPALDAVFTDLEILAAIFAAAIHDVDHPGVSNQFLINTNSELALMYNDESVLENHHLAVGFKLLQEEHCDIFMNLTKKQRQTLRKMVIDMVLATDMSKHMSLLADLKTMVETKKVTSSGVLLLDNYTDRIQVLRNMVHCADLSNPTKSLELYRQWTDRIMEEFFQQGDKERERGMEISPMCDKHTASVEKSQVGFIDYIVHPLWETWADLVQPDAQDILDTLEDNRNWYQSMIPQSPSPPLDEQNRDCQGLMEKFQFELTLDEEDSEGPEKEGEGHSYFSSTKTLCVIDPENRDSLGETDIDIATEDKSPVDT

`C[C@]12CC[C@@H]3C(=CCc4cc(O)ccc43)[C@@H]1CCC2=O`: the compound was called inactive in [1] and in assay [7]. In addition, the Potency in assay [2] was 10 µM (active); in [4] it was > 20.6 µM (inactive); in assay [5] it was > 20.6 µM (inactive). Moreover, the activity change, negative = inhibition in assay [3] was 1.57% (inactive); in [8] it was -4.32% (inactive). In addition, the Potency result in assay [6] and in [9] was “inactive” throughout. Further, the max response in assay [8] (setting [14]) is -14.4%; in [8] (setting [15]) it was -15.4%.
On to `C[C@@H](C(=O)O)c1ccc(C(=O)c2ccccc2)s1`, for which the result in [1], in assay [10], in [7] and in assay [11] was inactive. Moreover, the Potency in assay [2] was 0.251 µM (active). Further, the figures for the activity change, negative = inhibition in assay [3] and in assay [8] were 4.12% (inactive) and -0.119% (inactive), respectively. Also, the Potency entry (in assay [6]; in [9]; in assay [12]; in the assay with 3D7; in the assay with AS120; in the assay with ATS189) was “inactive” in each case. In addition, the Potency result with CP217, in the assay with CP247, in the assay on CP250 and in the assay with SC27B was “inactive” each time. Moreover, the max response is 1.62% in assay [8] (setting [14]) and 2.32% in assay [8] (setting [15]). The activity, negative = inhibition in [13] (parasite line A) is 5.2% (inactive); in assay [13] (parasite line B) it was 16.9% (inactive).
For `CC[C@H]1NC(=O)c2cc(S(N)(=O)=O)c(Cl)cc2N1`, the call in assay [1], in [10] and in [11] was inactive. Moreover, the activity change, negative = inhibition in [3] is -14.6% (inactive); in [8] it was -1.77% (inactive). In addition, the Potency in assay [4] and in assay [5] was > 20.6 µM (inactive) each time. In addition, the Potency result (in assay [6]; in assay [9]; in assay [12]; in the assay with 3D7; in the assay with AS120; in the assay on ATS189) was “inactive” each time. Moreover, the Potency result with CP217, in the assay with CP247, with CP250 and in the assay with SC27B was “inactive” throughout. The max response in [8] (setting [14]) is 0.892%; in assay [8] (setting [15]) it was -1.37%. For the same compound, the activity, negative = inhibition in assay [13] (parasite line A) was -8.58% (inactive); in [13] (parasite line B) it was 18.4% (inactive).
With `CCCCC[C@H](O)/C=C\[C@@H]1[C@H](O)CC(=O)[C@@H]1CCCCCCC(=O)O`, the result in assay [1], in [10], in assay [7] and in assay [11] was inactive. Further, the activity change, negative = inhibition in [3] was -1.09% (inactive); in [8] it was -3.38% (inactive). Also, the Potency in [4] and in [5] was > 20.6 µM (inactive) each time. The Potency result (in assay [6]; in assay [9]; in assay [12]; in the assay on 3D7; in the assay on AS120; in the assay with ATS189) was “inactive” in each case. Besides, the Potency entry in the assay with CP217, with CP247, with CP250 and in the assay on SC27B was “inactive” throughout. In addition, the results for the max response in assay [8] (setting [14]) and in assay [8] (setting [15]) were -5.83% and -11.1%, respectively. Also, the activity, negative = inhibition in assay [13] (parasite line A) is 8.32% (inactive); in assay [13] (parasite line B), 1.76% (inactive).

Values taken from PubChem BioAssay (NCATS).
